# Bioassay records from PubChem.
# EP2 modulator = modulators of human EP2 prostaglandin E2 receptor. P43116. EP2-expressing cells, cAMP HTRF FRET, PGE2 co-stimulation. induction, % at 25 µM. hit rate 0.83% among 260,000;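 active = compounds whose cAMP rise, as percent of the full-agonist control response, exceeds 60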;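 note: rat C6 glioma line stably carrying human EP2 under a CMV promoter; the protocol text gives 20 µM as final concentration; 100% = response of wells given 1 µM PGE2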
# CHT block = inhibitors of human choline transporter CHT; Q9GZV3; CHT-expressing cells, membrane potential dye, choline response; stronger effect = lower value; B-score at 10 µM; hit rate 0.86% among 310,000;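 active = B-score over 3 SD under the library average, and starting fluorescence ratio not unusually high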;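 note: choline stimulus applied at its EC90 after an EC20 pre-addition; B-score computed on integrated fluorescence ratio after choline addition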
# Target sequence (Q9GZV3 whole entry, looked up): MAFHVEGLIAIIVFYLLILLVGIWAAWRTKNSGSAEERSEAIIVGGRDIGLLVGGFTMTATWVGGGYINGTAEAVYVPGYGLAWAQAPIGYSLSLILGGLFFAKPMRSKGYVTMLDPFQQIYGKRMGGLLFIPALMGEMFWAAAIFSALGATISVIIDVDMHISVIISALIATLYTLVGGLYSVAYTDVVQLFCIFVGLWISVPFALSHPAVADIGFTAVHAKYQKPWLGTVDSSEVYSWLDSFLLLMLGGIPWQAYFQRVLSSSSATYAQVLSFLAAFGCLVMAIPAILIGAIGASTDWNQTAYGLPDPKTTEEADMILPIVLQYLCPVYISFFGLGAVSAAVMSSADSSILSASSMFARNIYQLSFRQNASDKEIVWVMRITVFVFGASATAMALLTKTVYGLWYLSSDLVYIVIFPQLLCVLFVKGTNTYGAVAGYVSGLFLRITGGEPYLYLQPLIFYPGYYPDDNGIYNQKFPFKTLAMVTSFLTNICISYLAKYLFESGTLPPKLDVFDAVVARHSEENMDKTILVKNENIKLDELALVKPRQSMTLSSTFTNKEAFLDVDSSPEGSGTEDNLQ
# PGE2 EP2 inh = blocks the human prostaglandin E2 receptor EP2; P43116; hit rate 0.52% among 260,000; inhibition, % at 25 µM; C6 glioma cells expressing human EP2, cAMP TR-FRET; cells stimulated with saturating PGE2;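 active = percent inhibition above 40 after rounding to a whole number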;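 note: rat C6 glioma host cells with rolipram phosphodiesterase inhibitor present; the protocol text gives 20 µM as final concentration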
# CHT allo act = human CHT allosteric activation; Q9GZV3; CHT-expressing cells, membrane potential dye, choline EC20; stronger effect = higher value; LV-AA mutant CHT in HEK293 cells; B-score at 10 µM; hit rate 0.49% among 310,000;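 active = initial fluorescence not abnormally high and integrated response B-score, plate-corrected, over 3 SD above library mean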
# Active calls of the source: *; i = inactive; x = no result given; ! = a repeat was not active. Rows were chosen to be rich in hits. Some 2% of all compounds tested hit in one or more screens of this group.
SMILES,EP2 modulator,CHT block,PGE2 EP2 inh,CHT allo act
O=C(c1ccco1)N1CCN(C(=O)c2ccc(COc3ccc4c(c3)CCC4)o2)CC1,-21,i,16,i
COc1ccc2[nH]c(=O)c(CN(Cc3cccs3)C(c3nnnn3C(C)(C)C)C(C)C)cc2c1 (stereo unspecified),69*,x,14,x
CCN(CC)c1ccc(/C=N/Nc2nc3ccccc3[nH]2)c(O)c1,-56,i,61*,i
Oc1ccc(/C=C/c2nc(-c3ccccc3O)n(-c3ccccc3)n2)cc1,65*,i,13,i
CCn1c(=O)c(C(=O)NCc2ccc(OC)cc2)c(O)c2ccccc21,62*,i,-1,i
Cc1nc(SCC(=O)Nc2ccccc2C(F)(F)F)c2c(C)c(C)sc2n1,-2,x,13,x
Oc1ccc(Cc2nccc3cc(O)c(O)cc23)cc1O,-8,x,53*,x
CN(CCc1ccccn1)Cc1ccc(Cl)c(Cl)c1,x,i,x,i
CCc1ccc2c(c1)c1nnc(SCC(=O)NC34CC5CC(CC(C5)C3)C4)nc1n2C,-9,x,8,x
O=P(CCCCCCCCCP(=O)(c1ccccc1)c1ccccc1)(c1ccccc1)c1ccccc1,20,i,8,i
CN(C)CCCN=c1c2ccccc2n(C)c2[nH]c(=O)n(C)c(=O)c12,19,x,46*,x
O=c1[nH]c2cc3c(cc2cc1CN(C(=S)Nc1ccc(F)cc1)C1CCCC1)OCO3,-49,x,10,x
CC(=O)N(Cc1ccco1)C1(C(=O)NC2CCCCC2)CCCCC1,3,i,9,i
CCN(C(=O)C1=COCCO1)c1nc2c(C)cccc2s1,x,i,x,i
CC(C)COC(=O)C(C)Nc1n[nH]c(=S)[nH]c1=O (stereo unspecified),-25,i,47*,i
O=C1CC2(CCN(C(=O)c3ccc(Cl)cc3)CC2)Oc2ccccc21,x,i,x,i
CCc1ccccc1NC(=S)N(Cc1ccco1)Cc1cc2cc(C)ccc2[nH]c1=O,87*,x,9,x
Cc1ccc2nc(N(CCCN(C)C)C(=O)c3ccc(S(=O)(=O)N4CCCCCC4)cc3)sc2c1,x,-5.5*,x,i
Cc1ccc(S(=O)(=O)c2c(C)cc(C)nc2Cl)cc1,-8,i,16,i
Nc1sc2c(c1C(=O)c1ccc(Cl)cc1)CCC2,83*,x,15,x
COc1ccc2cc(C#N)c(SCC(=O)NCCc3ccc(OC)c(OC)c3)nc2c1,19,x,20,x
O=c1c2ccccc2nc(-c2cccs2)n1-c1cccc2ccccc12,62*,i,10,i
Cc1cccc2cc(C#N)c(NC3CCCCC3)nc12,78*,x,15,x
Cc1nc2c(c(=O)[nH]1)CCN(Cc1[nH]c3ccccc3c1C)C2,-24,x,2,x
COc1nc(N=C(N)N)nc2ccc(C)cc12,-14,i,8,7.4*
SMILES,EP2 modulator,CHT block,PGE2 EP2 inh,CHT allo act
COc1ccc(/C=C2\SC(=S)N(NC(=O)c3ccncc3)C2=O)cc1OC,25,-8*,7,i
C=CS(=O)(=O)c1ccc(Oc2ccc(S(=O)(=O)C=C)cc2)cc1,-61,i,72*,i
Nc1nc(N)c2[nH]cnc2n1 (tested in a mixture with another compound),27,x,12,x
Cc1ccc(N2C(=O)c3cccc4cccc(c34)C2=O)cc1,29,i,11,i
CC1CCCC(C)N1C(=O)CSc1nnc(-c2ccc(S(=O)(=O)N3CCCC3)cc2)n1C (stereo unspecified),28,x,7,x
CCCc1cc(=O)[nH]c(NCc2ccco2)n1,36,x,6,x
Cc1ccc2c(c1)N(CCCC(=O)NCCC1=CCCCC1)C(=O)CO2,-8,i,9,i
Cc1ccc(C)n1-c1ccc(-c2nnc3n2CCCCC3)s1,28,i,59*,i
CCN(CC)S(=O)(=O)c1ccc2c(c1)c(=O)c(C(=O)NCCN(C)CCc1ccccc1)cn2C,0,i,6,i
CC1CCN(Cc2cc(=O)oc3cc4c(cc23)CCCC4)CC1,60,i,5,i
CN(Cc1ccccc1)c1nc(-c2ccc([N+](=O)[O-])cc2)nc2ccccc12,64*,i,4,i
COc1ccc(N2CCN(c3cc(C)c4ccc(O)cc4n3)CC2)cc1,2,i,10,i
O=C(NC(=S)N1CCCC1)c1cccs1,9,x,20,x
CCCN(CCC)c1ccc(C=C2C(=O)NC(=O)NC2=O)cc1,-123,x,26,x
O=C(C1CCCCC1)N1CCC[C@H]1Cn1nc(-c2cccs2)ccc1=O,-39,x,x,x
O=C1[C@H]2[C@@H]3c4ccccc4[C@H]([C@H]2C(=O)N1c1ccc(OCc2ccccc2)cc1)[n+]1ccccc13,14,x,42*,x
CC1CCN(c2nnc(-c3ccccc3)c3ccccc23)CC1,65*,i,13,i
CN(C)Cc1ccc(F)cc1Sc1ccc(Cl)cc1Cl,62*,i,3,i
COc1ccc(N2CCN(CC(=O)Nc3ccc(C(C)=O)cc3)CC2)cc1,-26,x,12,x
O=c1cc(-c2ccccc2Cl)oc2c([N+](=O)[O-])c(O)cc(O)c12,7,-13*,14,i
CCOC(=O)c1c(NC(=O)c2cccs2)sc2c1CCC2,x,i,76*,i
O=C1NN(c2ccccc2)C(=O)/C1=C\c1coc2ccc(O)cc2c1=O,-10,i,0,i
Cn1c(C(=O)NCCCN2CCCCCC2)cc2c(=O)n(C)c3ccccc3c21,4,i,8,i
Cc1ccc2[nH]c(=O)c(CN(Cc3ccccc3Cl)Cc3nnnn3C3CCCC3)cc2c1,74*,x,5,x
O=S1(=O)c2ccccc2N=NN1Cc1ccc(Cl)cc1,-23,i,43*,i
SMILES,EP2 modulator,CHT block,PGE2 EP2 inh,CHT allo act
COc1ccc(C(=O)C2CCCN(C(=O)c3n[nH]c4c3CCCC4)C2)cc1 (stereo unspecified),-57,x,1,x
CCc1cc2ccc(OC)cc2nc1SCC(=O)NNC(=O)c1ccc(OC)cc1,62*,x,13,x
Cc1ccccc1-c1nc(P(=O)(c2ccccc2)c2ccccc2)c(N2CCOCC2)o1,67*,i,9,i
COc1cc([N+](=O)[O-])cc(/C=C2/SC(=S)N(Cc3ccccc3)C2=O)c1O,x,-5.8*,x,i
N#CSC1CS(=O)(=O)C=C1Cl (stereo unspecified),-111,x,133*,x
O=C(c1ccco1)N1N=C(c2ccc(Cl)cc2)CC1(O)C(F)(F)F (stereo unspecified),61*,i,7,i
Nc1ccn([C@H]2O[C@H](CO)[C@@H]3[O][Sn]([c]4ccccc4)([c]4ccccc4)[O][C@@H]32)c(=O)n1,22,x,42*,x
CCOc1ccc(S(=O)(=O)Nc2nc3ccccc3nc2-n2ccc(=NC(=O)c3cccs3)cc2)cc1,0,i,45*,i
COc1ccc(N2CCN(C(c3ccccc3Cl)c3nnnn3Cc3ccco3)CC2)cc1 (stereo unspecified),-31,x,6,x
